Screens deposited in PubChem BioAssay by National Center for Advancing Translational Sciences (NCATS).
Most compounds without a hit are left out; they make up all but 4% or so of the library.
D1 potentiator – Potentiators of Human D1 Dopamine Receptor: qHTS; 360,000 compounds, 0.036% hits; potentiation, % at 10 µM; AID 504651, 2011; HEK293 TREx D1 cells, calcium flux, dopamine EC20 potentiation; in the data active = potentiation above about 30%; also: 0% is about no effect
TRHR ag – qHTS for Small Molecule Agonists and Allosteric Enhancers of Human TRH Receptor: Primary Screen for Agonists; TRHR cells, calcium flux fluo-8, FDSS agonist mode; 360,000 compounds, 0.18% hits; Thyrotropin-releasing hormone receptor (Homo sapiens), P34981; activation, % at 2 µM; also: 0% is about no effect
Target sequence (P34981 whole entry, looked up): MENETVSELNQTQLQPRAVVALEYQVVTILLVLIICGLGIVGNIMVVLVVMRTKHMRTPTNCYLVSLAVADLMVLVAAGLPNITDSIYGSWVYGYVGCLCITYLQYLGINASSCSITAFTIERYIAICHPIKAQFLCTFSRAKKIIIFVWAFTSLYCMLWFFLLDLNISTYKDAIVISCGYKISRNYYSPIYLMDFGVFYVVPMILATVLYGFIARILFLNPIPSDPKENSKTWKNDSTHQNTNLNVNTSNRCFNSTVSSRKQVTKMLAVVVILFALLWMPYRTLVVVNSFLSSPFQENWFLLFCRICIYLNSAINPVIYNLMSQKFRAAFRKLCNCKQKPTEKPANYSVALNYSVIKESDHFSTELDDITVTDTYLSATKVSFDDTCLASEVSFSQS
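TRHR-expressing cells, plated overnight in medium with 10% serum, were loaded with fluo-8 calcium dye at room temperature. After a 10 s baseline, library compound was pin-added and calcium release was recorded kinetically (ex 480/em 530) as agonist response.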
GRP78 ERSR act – qHTS for Inducers of the Endoplasmic Reticulum Stress Response (ERSR) in Human Glioma: qHTS; 420,000 compounds, 0.02% hits; U87-MG GRP78 promoter luciferase reporter, 16 h; AID 602332, 2012; Potency, µM, for inactives: at the highest dose activation, hits mostly activators; active = well fitted activation curve with a large enough effect; also: potency is read from the fitted curve at half-maximal effect; series mostly up to about 76 µM; % of control where 0% means no effect; nearly all actives have a fitted effect of over 35% in size
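ERSR induction read as luciferase luminescence (Bright-Glo, 10 min at room temperature) in stably transfected human U87-MG glioma cells exposed to compounds for 16 h, using GRP78 as sensor.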
D1 agonist – Allosteric Agonists of the Human D1 Dopamine Receptor: qHTS; 360,000 compounds, 1% hits; HEK293 T-REx D1 cells, calcium flux, agonist mode; activation, % at 2 µM; D(1A) dopamine receptor (Homo sapiens), P21728; also: 0% is about no effect
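Tetracycline-induced HEK293 TREx D1 cells, force-coupled to calcium signalling, were dye-loaded with a no-wash calcium kit. Compound was pin-added after a 10 s baseline. Fluorescence was read kinetically at 1 cycle/s for 180 s, with calcium rises flagged as agonism.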
D1 antag – Antagonist of Human D 1 Dopamine Receptor: qHTS; D(1A) dopamine receptor (Homo sapiens), P21728; HEK293 TREx D1 cells, calcium flux, dopamine EC80; hits give low values; activity change, negative = inhibition, % at 10 µM; 360,000 compounds, 3.2% hits; AID 504652, 2011; in the data active = activity change below about -30%; also: % is scaled to controls: 0 for no effect and ±100 for the full control effect
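Cells carrying a force-coupled, tetracycline-inducible human D1 receptor report calcium flux. Each well gets a 10 s baseline, compound with 180 s monitoring, then an EC80 dopamine stimulus with a second 180 s kinetic read.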
TRHR enhancer – qHTS for Small Molecule Agonists and Allosteric Enhancers of Human TRH Receptor: Primary Screen for Enhancers | TRHR cells, fluo-8 calcium fluorescence, EC20 TRH enhancement | enhancement, % at 2 µM | 360,000 compounds, 0.66% hits; in the data active = enhancement above about 30%; also: 0% is about no effect
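Enhancer read-out: after compound pinning and an initial kinetic agonist-mode read, an EC20 of TRH (10 nM final) was injected and fluo-8 calcium signal (Ex 480/Em 530) followed at 1 s/cycle for 100 cycles in TRHR-expressing cells.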
Active calls of the source: *; x = no result given; ! = not active in a repeat. Rule as the data show it, unless noted: active = activation above about 30%; inactive = the rest.

SMILES | D1 potentiator | TRHR ag | GRP78 ERSR act | D1 agonist | D1 antag | TRHR enhancer
O=C(Nc1ccc(C(=O)O)cc1)/C(=C\C=C\c1ccccc1)NC(=O)c1ccccc1Cl | -10.1 | 1.4 | -5.0% | 0.9 | 3.7 | -2.0
O=C(NCc1ccco1)c1cccn2c(=O)c3sccc3nc12 | x | x | -2.0% | x | x | x
O=C(Nc1ccc(N2CCOCC2)c(F)c1)c1cccs1 | -7.3 | -0.4 | 10.0% | 0.1 | -38.5* | -4.5
O=C(O)CSCC(=O)c1ccccc1 | -1.1 | -1.3 | -1.1% | 2.7 | 0.8 | 2.0
O=C1CCCCCN1Sc1ccccc1 | 2.9 | -0.7 | 7.1% | 2.0 | 13.6 | 3.6
O=C(CSc1nc(-c2ccc(F)cc2)cc(C(F)(F)F)n1)NCc1cccs1 | -6.8 | -1.4 | -2.4% | 5.7 | 5.2 | -5.6
COc1ccc(C2CC(c3cccc(C)c3)n3nc(N)nc3N2)cc1 (configuration not stated) | 0.3 | -0.4 | 1.4% | 0.5 | -30.9* | 10.2
CCn1nnnc1SCC(=O)NCc1ccco1 | -5.1 | 0.4 | -2.0% | 0.2 | -12.9 | -2.4
COc1ccc(N2C(=O)C3CCCN3C2c2ccccc2)cc1 (configuration not stated) | 1.1 | 0.6 | -2.8% | 1.1 | 7.8 | 0.3
Cc1ccc(S(=O)(=O)c2nnn3c2nc(NC2CCCCCC2)c2sccc23)cc1C | -1.4 | 1.3 | -0.3% | 2.5 | -12.8 | -5.6
COc1ccc(CN(C)C(=O)CCNS(=O)(=O)c2ccccc2)c(OC)c1 | x | x | -3.0% | x | x | x
Cn1cccc1CNC(=S)Nc1ccccc1Cl | -10.2 | -0.1 | -2.0% | 4.4 | -41.6* | -9.6
CN1CCN(c2oc(COc3ccc(-c4ccccc4)cc3)nc2C#N)CC1 | -9.6 | 0.5 | -1.9% | 20.8 | -34.8* | 3.7
CC(=O)N1c2ccc(S(=O)(=O)NCCC(=O)Nc3ccc(Cl)cc3)cc2CC1C (configuration not stated) | x | x | -1.2% | x | x | x
CSc1ccc(Cn2c(C)c(C(=O)NCc3ccccc3C(F)(F)F)sc2=O)cc1 | x | x | -0.3% | x | x | x
O=[N+]([O-])c1cc(-n2cnnn2)ccc1N1CCC(Cc2ccccc2)CC1 | -2.6 | -0.1 | -2.9% | -1.0 | -35.1* | 7.7
COC(=O)[C@@]1(Cc2ccc(OC)cc2)[C@H]2c3cc(C(=O)N4CCCC4)n(CCN4CCNC4=O)c3C[C@H]2CN1C(=O)c1ccccc1 | 0.8 | 0.9 | x | -0.4 | -0.3 | 2.5
CC1CCN(C(=S)NC(=O)c2cccc([N+](=O)[O-])c2)CC1 | 3.5 | 0.1 | -3.5% | 1.5 | 11.6 | 0.9
CC(C)CC(=O)Nc1ccc2nn(-c3ccccc3)nc2c1 | 1.4 | 1.3 | 2.6% | 8.9 | -5.5 | -10.4
CC(=O)c1cc(CN2CCCCC2)cc(OC(C)C)c1 | -7.0 | 0.4 | -3.8% | 2.6 | -44.6* | -1.0
Cn1c(CSCc2ccc(Cl)c(Cl)c2)nnc1SCC(=O)Nc1nccs1 | -1.6 | 0.0 | -2.2% | 7.2 | -25.9 | -5.6
COc1ccc(CC(=O)NCC(c2ccc(Cl)cc2)N2CCOCC2)cc1 (configuration not stated) | -1.1 | 0.4 | -2.7% | -3.1 | -43.1* | -2.4
N#CCC(=O)Nc1ccc(C(=O)OCC(=O)N=c2sccn2Cc2ccccc2Cl)cc1 | -10.3 | 2.0 | -2.9% | 3.6 | -45.6* | 1.0
CC1(C)CC(=O)C(C=Nc2cc(C(=O)c3ccccc3)ccc2N)=C(O)C1 | -13.6 | 2.8 | 8.0% | 12.6 | -44.7* | -5.5
O=C1C(=O)N(c2ccccc2)C(c2ccccc2[N+](=O)[O-])/C1=C(\O)c1ccccc1 (configuration not stated) | -3.0 | -0.6 | 3.0% | 1.5 | -5.7 | 7.2
